Measurements published in PubChem BioAssay (Tox21).
Records with an inconclusive call do not appear. Where a call stands in place of a potency, no number is given. Unmarked numbers belong to inactive results. Calls of active or inactive are those of the source. Calls follow the shape of the full dose curve.

Assay: p53 small molecule agonists, cell-based qHTS assay with rat liver microsomes: qHTS cell viability counter screen (AID 1963580); also: nearly all actives have a fitted effect of over 45% in size
Settings: p53RE-bla HCT-116 + rat microsomes, ATP viability, 16 h; series mostly up to 66 µM
From the text: National Center for Advancing Translational Sciences [NCATS]
Division of Preclinical Innovation [DPI]
U.S. Environmental Protection Agency [EPA]
National Institutes of Environmental Health Sciences [NIEHS]
National Toxicology Program [NTP]
U.S. Food and Drug Administration [FDA]
p53, a tumor suppressor protein, is activated following cellular insult, including DNA damage and other cellular stresses. The activation of p53 regulates cell fate by inducing DNA repair, cell cycle arrest, apoptosis, or cellular senescence. The activation of p53, therefore, is a good indicator of DNA damage and other cellular stresses. The CellSensor p53RE-bla HCT-116 cell line contains a stably integrated beta-lactamase reporter gene under control of the p53 response elements. The activation of the reporter gene under culture conditions can be detected by fluorescence intensity. This cell line was used to screen the Tox21 10K compound library in the condition of presence of rat liver microsomes and to identify agonists that activate the p53 signaling pathway after in vitro metabolic activation (Ooka et al., Archive of Toxicology 96:1975-1987, 2022). The cytotoxicity of the Tox21 compound library against the p53 RE-bla HCT-116 cell line was tested in parallel by measuring the intra cellular ATP content in the same wells.
Tox21 Assay Protocol Summary:
The p53RE-bla cells were dispensed at 4,000cells/3ul/well in 1536-well black-clear bottom plates. After the assay plates were incubated at 37 C, 5% CO2 incubator for 5 hours, 23 nL of compounds dissolved in DMSO, positive controls or DMSO only was transferred to the assay plate. Following compound addition, 3 uL of rat liver microsomes (Molecular Toxicology, Boone, NC) at final concentration of 0.5 mg/mL and 1uL of B-Nicotinamide adenine dinucleotide 2'-phosphate (NADPH) at final concentration of 0.5 mg/mL were transferred to the assay plate. The plates were incubated at 37 C for 16 hours. 1 uL of LiveBLAzer detection mixture was added to each well and the plates were incubated at room temperature in the dark for 2 h. Fluorescence intensity at 460 and 530 nm emission and 405 nm excitation were measured by an Envision plate reader. For cell viability readout that measures cytotoxicity, 4 ul/well of CellTiter-Glo reagent was added into the assay plates using a Flying Reagent Dispenser. After 30 min incubation at room temperature, the luminescence intensity in the plates was measured using a ViewLux plate reader.
With CC(C)C(=O)c1ccccc1 the Potency was “inactive”.
For O=C(O)/C=C/c1cnc[nH]1, the Potency was “inactive”.
Compound O=S(=O)(O)c1ccc2c(N=Nc3ccc(S(=O)(=O)O)c4ccccc34)c(O)c(S(=O)(=O)O)cc2c1 has an activity change, negative = cytotoxicity of -3.24% [at 5.99 µM].
For NC(=O)C1CO1 (stereo not given), the Potency was “inactive”.
For O=C(Oc1ccccc1)c1ccc(O)cc1, the Potency was “inactive”.
In the case of COc1c2ccoc2cc2oc(=O)ccc12, the Potency is reported as “inactive”.
In the case of OCCc1ccccn1, the Potency is reported as “inactive”.
For c1ccc2cnccc2c1, the Potency was “inactive”.
With CC1=C(CC(=O)O)c2cc(F)ccc2/C1=C\c1ccc(S(C)=O)cc1 (stereo not given) the Potency was “inactive”.
In the case of Cc1cc(C)c(N=Nc2c(O)c(S(=O)(=O)O)cc3cc(S(=O)(=O)O)ccc23)cc1C, the activity change, negative = cytotoxicity is reported as -1.53% [at 5.99 µM].
With CCCCOCCOCCOC(=O)CCCCC(=O)OCCOCCOCCCC the Potency was “inactive”.
With CCN(CC)CC(=O)Oc1ccc(NC(C)=O)cc1 the Potency was “inactive”.
With O=S(=O)(O)CCS the Potency was “inactive”.
With Nc1nnnn1-c1ccccc1 the Potency was “inactive”.
With CN1CCCC1 the Potency was “inactive”.
For CC(C)(O)Cc1ccccc1, the Potency was “inactive”.
With Nc1ncnc2c1ncn2Cc1c(F)cccc1Cl the Potency was “inactive”.
With NC(=O)NNc1ccccc1 the Potency was “inactive”.
With NCCCN1CCN(CCCN)CC1 the Potency was “inactive”.
For C[Si](C)(C)Cl, the Potency was “inactive”.
With C[C@@H]1O[C@@H](OC[C@H]2O[C@@H](Oc3c(-c4ccc(O)c(O)c4)oc4cc(O)cc(O)c4c3=O)[C@H](O)[C@@H](O)[C@@H]2O)[C@H](O)[C@H](O)[C@H]1O the Potency was “inactive”.
For O=C(O)c1ccccc1[N+](=O)[O-], the Potency was “inactive”.
For O=C(O)c1ccco1, the Potency was “inactive”.
With CCCCCCCCCC/C=C/C#N the Potency was “inactive”.
With O=C1CCC(=O)N1 the Potency was “inactive”.
In the case of C=C(C)[C@@H]1CC[C@@H](C)C[C@@H]1O, the Potency is reported as “inactive”.
With CC1=CCC(O)(C(C)C)CC1 (stereo not given) the Potency was “inactive”.
In the case of CC1(C)CO[C@@H](CC(=O)O)CN1, the Potency is reported as “inactive”.
With Nc1ccccc1S(=O)(=O)O the Potency was “inactive”.
For CC(C)c1ccccc1O, the Potency was “inactive”.
For c1ccc2c(c1)CCC2, the Potency was “inactive”.
With NC(=O)Cc1cccc2ccccc12 the Potency was “inactive”.
With Brc1cc(Br)cc(Br)c1 the Potency was “inactive”.
In the case of CC(=O)Nc1c(I)cc(I)c(C(=O)O)c1I, the Potency is reported as “inactive”.
With CC1(C)Oc2ccc(C#N)cc2[C@@H](N2CCCC2=O)[C@@H]1O the Potency was “inactive”.
With Cc1ccc(-c2ccccc2C#N)cc1 the Potency was “inactive”.
With C=C(C)C(=O)OCCCCCCCC(C)C the Potency was “inactive”.
For CC(COCC(C)OC(=O)c1ccccc1)OC(=O)c1ccccc1 (stereo not given), the Potency was “inactive”.
For Oc1ccc(C(c2ccc(O)cc2)C(Cl)(Cl)Cl)cc1, the Potency was “inactive”.
With NC1CCCCC1N (stereo not given) the Potency was “inactive”.
